Experimental data published in PubChem BioAssay (NCATS).
Inconclusive results are not listed. Values without a mark were called inactive. The call rests on the fitted dose curve; in most records, active means well fitted cell-killing curve with a large enough effect; inconclusive means small, poorly fitted or top-dose-only effect, or effect the other way; inactive means flat fitted curve, though single readings scatter. Where a SMILES comes first, the peptide text is derived from it. The star is where a group is joined. AFC = O=c1cc(C(F)(F)F)c2ccc(N*)cc2o1

Test system: Tov-21-G
Test: Primary qHTS to identify gynecologic anti-cancer compounds using libraries of approved drugs and bioactive compounds (AID 1345084); further: nearly all actives have a fitted effect of over 55% in size
Conditions: Gynecologic cancer cell panel viability, ATPlite luminescence, 48 h; series mostly up to 57.5 µM; activity change, negative = cytotoxicity: at the top concentration
Outline: (§1)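 Measured: luminescence after ATPlite addition (15 min, RT). Exposure: 48 h, 37 C, 5% CO2.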
On the % scale 0 is the no-effect control and ±100 the full control effect.

| Structure (SMILES) | activity change, negative = cytotoxicity |
| --- | --- |
| COc1ccc(/C=C/C(=O)O[C@H]2[C@H](O[C@H]3[C@@H]4C=CO[C@@H](O[C@@H]5O[C@H](CO)[C@@H](O)[C@H](O)[C@H]5O)[C@@H]4[C@@]4(CO)O[C@@H]34)O[C@@H](C)[C@H](O)[C@H]2OC(C)=O)cc1 | 2.29% [at 25.3 µM] |
| COC(=O)C12C(=O)C(C)=C(O)C1(C)C(C)=CC1C3(CO)CCC(O)C(C)(C)C3CCC12C (stereo unspecified) | 7.6% [at 25.3 µM] |
| C=C1[C@H](OC(C)=O)[C@H]2[C@@H](OC(C)=O)[C@](C)(OC(C)=O)C[C@]2(OC(C)=O)C(=O)[C@H](C)/C=C/C(C)(C)C(=O)[C@H](OC(=O)C(C)C)[C@H]1OC(C)=O | 1.64% [at 25.3 µM] |
| COC(=O)N(C)c1c(N)nc(-c2nn(Cc3ccccc3F)c3ncccc23)nc1N | 5.08% |
| C=C1C[C@]23C[C@H]1CC[C@H]2[C@@]1(C)CCC[C@@]2(C)C(=O)O[C@@H]([C@@H]3O)[C@@H]12 | 0.64% [at 38.5 µM] |
| CC(O)CCC1C(CO[C@@H]2O[C@H](CO)[C@@H](O)[C@H](O)[C@H]2O)CC(O)CC1(C)C (stereo partly specified) | 4.39% [at 38.5 µM] |
| CC1=C2C[C@H]3O[C@@]3(C)CCC3O[C@@]3(C)C[C@@]2(O)OC1=O (stereo partly specified) | 4.73% |
| O=C(O)Cc1cn(C2OCC(O)C(O)C2O[C@@H]2O[C@H](CO)[C@@H](O)[C@H](O)[C@H]2O)c2ccccc12 (stereo partly specified) | 1.02% [at 25.3 µM] |
| CC(C)C(C#N)O[C@@H]1O[C@H](CO[C@@H]2O[C@@H](C)[C@H](O)[C@@H](O)[C@H]2O)[C@@H](O)[C@H](O)[C@H]1O (stereo partly specified) | 0% [at 25.3 µM] |
| COC1CC(OC2CCC3(C)C(=CCC4C3C(OC(C)=O)C(OC(=O)/C=C/c3ccccc3)C3(C)C(C(C)O)CCC43O)C2)OC(C)C1OC1CC(OC)C(OC2OC(C)C(OC3OC(CO)C(O)C(O)C3O)C(OC)C2O)C(C)O1 (stereo unspecified) | 9.97% [at 6.55 µM] |
| C=C1C(O)CC2C(C(=O)O)=COC(O[C@@H]3O[C@H](COC(=O)/C=C/c4ccc(O)cc4)[C@@H](O)[C@H](O)[C@H]3O)C12 (stereo partly specified) | 0.0111% [at 25.3 µM] |
| CC(=O)O[C@H]1CC[C@H](C)[C@@]2(C)[C@H](OC(C)=O)c3c(C)coc3C(=O)[C@H]12 | -2.58% [at 38.5 µM] |

Test system: Tov112D
Test: as above
Conditions: Gynecologic cancer cell panel viability, ATPlite luminescence, 48 h; series mostly up to 57.5 µM; activity change, negative = cytotoxicity: at the top concentration
Outline: as §1

| Structure (SMILES) | activity change, negative = cytotoxicity |
| --- | --- |
| CCC(C)C(=O)O[C@H]1CCC=C2C=C[C@H](C)[C@H](CC[C@@H](O)C[C@@H](O)CC(=O)O)[C@H]21 (stereo partly specified) | -2.17% [at 25.3 µM] |
| CC(=O)NC1C(OC(C)(C)C2CCC3(C)C=C(C4CCC5C4(C)CC(O)C4OC(C(C)(C)O)CCC45C)CCC3O2)OC(CO)C(O)C1O (stereo unspecified) | -0.847% [at 25.3 µM] |
| CC(=O)O[C@@H]1c2c3c(cc(O)c2C(=O)O[C@@H]1C)O[C@@]1(C)[C@@H](O)C[C@H]2C(C)(C)C(=O)C=C[C@]2(C)[C@@H]1C3 | -3.08% [at 25.3 µM] |
| COc1c(C)c(OCC(O)C(C)(C)O)cc2c1COC2=O (stereo unspecified) | 2.7% |
| CC(=O)CC1CCC(C(C)C(=O)OCC(O)CO)O1 (stereo unspecified) | 2.21% |
| O=C(O)COCCN1CCN([C@H](c2ccccc2)c2ccc(Cl)cc2)CC1 | 9.43% |
| Nc1nc2c(ncn2[C@@H]2O[C@@H]3COP(=O)(O)O[C@H]3[C@H]2O)c(=O)[nH]1 | 0.382% |
| CC1=C(C(=O)O)/C(=C/CO[C@@H]2O[C@H](COC(=O)/C=C/c3ccc(O)cc3)[C@@H](O)[C@H](O)[C@H]2O)C(O)C1 (stereo partly specified) | 1.89% [at 25.3 µM] |
| Cc1cc(C)c2c(N)c(C(=O)NCc3ccc(Cl)cc3)sc2n1 | 8.14% |
| CC(=O)OC1C(O)C2C(C)C3=CC(=O)OC3(O)CC2C2(C)CCCC(C)(CO)C12 (stereo unspecified) | 8.41% [at 25.3 µM] |
| CC(C)C(NC(=O)c1ccc2ccccc2n1)C(=O)NC(CC(=O)O)C(=O)COc1c(F)cccc1F (stereo unspecified) | 7.39% |
| O=C(Nc1ccc(-c2ccncc2)cc1)N[C@H](CO)c1ccccc1 | 4.25% |
| CC1=CC2/C=C(\C)CC[C@@H](O)[C@@H](O)[C@@H]3O[C@@H]3C(=O)[C@]23C(=O)N[C@@H](CC(C)C)[C@@H]3[C@@H]1C (stereo partly specified) | -4.27% [at 25.3 µM] |
| O=C(NCC(O)CO)c1ccncc1Nc1ccc(I)cc1F (stereo unspecified) | -23.7% |
| CC1(C)CC2=C3C=CC4C5(C)CCC(O)C(C)(C)C5CCC4(C)C3(C)CCC2(C)C(O)C1 (stereo unspecified) | 0.214% [at 25.3 µM] |
| COC(=O)C1=CO[C@@H](O[C@@H]2O[C@H](CO)[C@@H](O)[C@H](O)[C@H]2O)[C@H]2[C@@H]1CC(OC)O[C@@H]2C (stereo partly specified) | 16.1% [at 25.3 µM] |
| C[C@@H]1O[C@@H](O[C@@H]2[C@@H](O[C@@H]3O[C@@H](C)[C@H](O[C@@H]4OC[C@H](O)[C@H](O[C@@H]5OC[C@@H](O)[C@H](O)[C@H]5O)[C@H]4O)[C@@H](O[C@@H]4OC[C@](O)(CO)[C@H]4O)[C@H]3O)[C@H](OC(=O)[C@]34CCC(C)(C)C[C@H]3C3=CCC5[C@@]6(C)C[C@H](O)[C@H](O[C@@H]7O[C@H](CO[C@@H]8OC[C@H](O)[C@H](O)[C@H]8O)[C@@H](O)[C@H](O)[C@H]7O)C(C)(C)C6CC[C@@]5(C)[C@]3(C)C[C@H]4O)OC[C@H]2O)[C@H](O)[C@H](O)[C@H]1O (stereo partly specified) | 7.07% [at 6.55 µM] |
| C=C1CCCC2(C)CC3(OC)OC(=O)C(C)=C3CC12 (stereo unspecified) | -0.668% |
| CC(C)=CCC/C(C)=C/CCC1(C)Oc2c(c(O)cc3c2CN(C(CCC(=O)O)C(=O)O)C3=O)CC1O (stereo unspecified) | 1.19% [at 25.3 µM] |
| C=C(C(=O)O)C1CCC2(C)CCC(O)C(=C)C2C1 (stereo unspecified) | 6.07% |

| Structure (SMILES) | activity change, negative = cytotoxicity |
| --- | --- |
| CC12CCC3c4ccc(OC5OC(C(=O)O)C(O)C(O)C5O)cc4CCC3C1CCC2O (stereo unspecified) | 5.27% |
| CC(=O)N[C@@H](Cc1c[nH]c2ccccc12)C(=O)N[C@@H](CCC(=O)O)C(=O)N[C@@H](Cc1cnc[nH]1)C(=O)N[C@@H](CC(=O)O)C(=O)Nc1ccc2c(C(F)(F)F)cc(=O)oc2c1 (Ac-WEHD-{AFC}) | -0.46% [at 38.5 µM] |
| C[C@@H]1O[C@@H](O[C@H]2[C@@H](OC(=O)[C@]34CCC(C)(C)CC3C3=CCC5[C@@]6(C)C[C@H](O)[C@H](O[C@@H]7O[C@H](C(=O)O)[C@@H](O)[C@H](O)[C@H]7O)[C@@](C)(C(=O)O)C6CC[C@@]5(C)[C@]3(C)CC4)OC[C@H](O)[C@@H]2O)[C@H](O)[C@H](O)[C@H]1O[C@@H]1OC[C@@H](O)[C@H](O)[C@H]1O (stereo partly specified) | -6.05% [at 11.6 µM] |
| CC12CCC(C(OC3OC(COC4OCC(O)(CO)C4O)C(O)C(O)C3O)C1)C(C)(C)O2 (stereo unspecified) | 15.3% [at 25.3 µM] |
| O=C(/C=C\c1ccc(O)cc1)N[C@@H](Cc1ccc(O)cc1)C(=O)O | 10.4% [at 38.5 µM] |
| O=C(O)c1cccc(S(=O)(=O)N2CCc3ccccc3C2)c1 | 21.5% |
| C[C@@H]1O[C@@H](O[C@H]2[C@H](O)[C@@H](O[C@@H]3O[C@H](CO)[C@@H](O)[C@H](O[C@@H]4O[C@H](CO)[C@@H](O)[C@H](O)[C@H]4O)[C@H]3O)[C@H](O[C@H]3CC[C@@]4(C)C(=CC[C@@H]5C4CC[C@@]4(C)C5C[C@@H]5OC6(CC[C@@](C)(CO[C@@H]7O[C@H](CO)[C@@H](O)[C@H](O)[C@H]7O)O6)[C@@H](C)[C@@H]54)C3)O[C@@H]2CO)[C@H](O)[C@H](O)[C@H]1O (stereo partly specified) | -2.67% [at 6.55 µM] |
| COc1ccc(/C=C/C(=O)O[C@H]2[C@H](O[C@H]3[C@@H]4C=CO[C@@H](O[C@@H]5O[C@H](CO)[C@@H](O)[C@H](O)[C@H]5O)[C@@H]4[C@@]4(CO)O[C@@H]34)O[C@@H](C)[C@H](O)[C@H]2OC(C)=O)cc1 | 2.54% [at 25.3 µM] |
| COC(=O)C12C(=O)C(C)=C(O)C1(C)C(C)=CC1C3(CO)CCC(O)C(C)(C)C3CCC12C (stereo unspecified) | -0.868% [at 25.3 µM] |
| C=C1[C@H](OC(C)=O)[C@H]2[C@@H](OC(C)=O)[C@](C)(OC(C)=O)C[C@]2(OC(C)=O)C(=O)[C@H](C)/C=C/C(C)(C)C(=O)[C@H](OC(=O)C(C)C)[C@H]1OC(C)=O | -2.67% [at 25.3 µM] |
| COC(=O)N(C)c1c(N)nc(-c2nn(Cc3ccccc3F)c3ncccc23)nc1N | 20.8% |
| C=C1C[C@]23C[C@H]1CC[C@H]2[C@@]1(C)CCC[C@@]2(C)C(=O)O[C@@H]([C@@H]3O)[C@@H]12 | -0.969% [at 38.5 µM] |
| CC(O)CCC1C(CO[C@@H]2O[C@H](CO)[C@@H](O)[C@H](O)[C@H]2O)CC(O)CC1(C)C (stereo partly specified) | 4.12% [at 38.5 µM] |
| CC1=C2C[C@H]3O[C@@]3(C)CCC3O[C@@]3(C)C[C@@]2(O)OC1=O (stereo partly specified) | 3.34% |
| O=C(O)Cc1cn(C2OCC(O)C(O)C2O[C@@H]2O[C@H](CO)[C@@H](O)[C@H](O)[C@H]2O)c2ccccc12 (stereo partly specified) | 2.84% [at 25.3 µM] |
| CC(C)C(C#N)O[C@@H]1O[C@H](CO[C@@H]2O[C@@H](C)[C@H](O)[C@@H](O)[C@H]2O)[C@@H](O)[C@H](O)[C@H]1O (stereo partly specified) | 6.88% [at 25.3 µM] |
| COC1CC(OC2CCC3(C)C(=CCC4C3C(OC(C)=O)C(OC(=O)/C=C/c3ccccc3)C3(C)C(C(C)O)CCC43O)C2)OC(C)C1OC1CC(OC)C(OC2OC(C)C(OC3OC(CO)C(O)C(O)C3O)C(OC)C2O)C(C)O1 (stereo unspecified) | 2.28% [at 6.55 µM] |
| C=C1C(O)CC2C(C(=O)O)=COC(O[C@@H]3O[C@H](COC(=O)/C=C/c4ccc(O)cc4)[C@@H](O)[C@H](O)[C@H]3O)C12 (stereo partly specified) | -1.6% [at 25.3 µM] |
| CC(=O)O[C@H]1CC[C@H](C)[C@@]2(C)[C@H](OC(C)=O)c3c(C)coc3C(=O)[C@H]12 | -0.0796% [at 38.5 µM] |
